# How the values were obtained:
# Assay in all cases: DAPPL (digital affinity profiling via proximity ligation, sequencing); 10 mM Tris-HCl pH 7.5, 50 mM NaCl, 1 mM DTT, 4% glycerol, room temperature, 30 min; GST-TFs on glutathione beads, 16-mer random dsDNA library, 0.1% formaldehyde crosslink after washing; high values mean tight binding
# [1] = molecular target: T1, FLI1 (Homo sapiens, UniProt Q01543 1-452); settings: protein: recombinant; tags: N-terminal GST; dsDNA, one strand shown
# T1 sequence: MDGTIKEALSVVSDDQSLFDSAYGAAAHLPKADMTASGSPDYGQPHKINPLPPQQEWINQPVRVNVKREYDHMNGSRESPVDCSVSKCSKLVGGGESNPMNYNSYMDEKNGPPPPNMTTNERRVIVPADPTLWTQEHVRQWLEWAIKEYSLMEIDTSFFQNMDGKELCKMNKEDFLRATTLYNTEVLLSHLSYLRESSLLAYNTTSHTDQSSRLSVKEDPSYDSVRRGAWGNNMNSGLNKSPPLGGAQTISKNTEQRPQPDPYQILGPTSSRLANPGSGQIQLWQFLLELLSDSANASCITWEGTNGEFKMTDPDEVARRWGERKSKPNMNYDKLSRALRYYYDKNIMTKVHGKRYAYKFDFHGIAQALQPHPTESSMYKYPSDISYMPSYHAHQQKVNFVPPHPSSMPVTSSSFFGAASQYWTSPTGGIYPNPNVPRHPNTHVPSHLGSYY
# In short: (§1)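 Binding signal is each hexamer's read frequency for a factor divided by its frequency in the tag-only sample. The factors were GST-fused human transcription factors from yeast, captured on glutathione beads, DNA-barcoded and pooled with that sample. Pools were incubated with 200 nmole of a random double-stranded 16-mer DNA library in Tris/NaCl/DTT/glycerol buffer at room temperature for 30 min, then washed, crosslinked with 0.1% formaldehyde, proximity-ligated with BsaI/T4 ligase (1 h, 37 °C), PCR-amplified and sequenced on an Illumina NextSeq500.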
# [2] = molecular target: T2, ELK1 (Homo sapiens, UniProt P19419 1-428); settings: protein: recombinant; tags: N-terminal GST; dsDNA, one strand shown
# T2 sequence: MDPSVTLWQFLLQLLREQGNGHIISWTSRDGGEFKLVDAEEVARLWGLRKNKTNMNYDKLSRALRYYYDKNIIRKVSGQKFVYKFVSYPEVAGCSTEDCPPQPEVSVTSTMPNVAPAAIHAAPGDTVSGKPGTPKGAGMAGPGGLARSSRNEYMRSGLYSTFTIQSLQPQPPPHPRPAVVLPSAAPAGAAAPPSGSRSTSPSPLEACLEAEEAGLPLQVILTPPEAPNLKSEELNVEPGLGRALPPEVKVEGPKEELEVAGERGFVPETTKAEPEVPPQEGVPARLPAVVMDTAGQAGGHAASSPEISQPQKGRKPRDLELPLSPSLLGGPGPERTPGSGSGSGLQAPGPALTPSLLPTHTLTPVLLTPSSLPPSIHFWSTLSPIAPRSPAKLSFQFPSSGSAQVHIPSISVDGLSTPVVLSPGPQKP
# In short: as §1
# [3] = molecular target: T3, GABPA (Homo sapiens, UniProt Q06546 1-454); settings: protein: recombinant; tags: N-terminal GST; dsDNA, one strand shown
# T3 sequence: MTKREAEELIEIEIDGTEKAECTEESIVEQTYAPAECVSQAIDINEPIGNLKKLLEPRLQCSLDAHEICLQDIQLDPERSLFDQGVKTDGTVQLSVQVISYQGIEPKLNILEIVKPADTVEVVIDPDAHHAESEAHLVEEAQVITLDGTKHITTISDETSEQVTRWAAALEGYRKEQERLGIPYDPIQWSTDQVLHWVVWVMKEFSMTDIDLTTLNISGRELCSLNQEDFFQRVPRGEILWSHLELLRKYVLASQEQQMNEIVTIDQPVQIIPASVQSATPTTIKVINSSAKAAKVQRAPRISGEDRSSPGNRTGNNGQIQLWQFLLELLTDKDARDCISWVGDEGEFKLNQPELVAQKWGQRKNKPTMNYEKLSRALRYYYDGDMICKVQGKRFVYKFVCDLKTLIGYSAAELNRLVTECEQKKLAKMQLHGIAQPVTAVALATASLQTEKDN
# In short: as §1
# [4] = molecular target: T4, ERG (Homo sapiens, UniProt P11308 1-479); settings: protein: recombinant; tags: N-terminal GST; dsDNA, one strand shown
# T4 sequence: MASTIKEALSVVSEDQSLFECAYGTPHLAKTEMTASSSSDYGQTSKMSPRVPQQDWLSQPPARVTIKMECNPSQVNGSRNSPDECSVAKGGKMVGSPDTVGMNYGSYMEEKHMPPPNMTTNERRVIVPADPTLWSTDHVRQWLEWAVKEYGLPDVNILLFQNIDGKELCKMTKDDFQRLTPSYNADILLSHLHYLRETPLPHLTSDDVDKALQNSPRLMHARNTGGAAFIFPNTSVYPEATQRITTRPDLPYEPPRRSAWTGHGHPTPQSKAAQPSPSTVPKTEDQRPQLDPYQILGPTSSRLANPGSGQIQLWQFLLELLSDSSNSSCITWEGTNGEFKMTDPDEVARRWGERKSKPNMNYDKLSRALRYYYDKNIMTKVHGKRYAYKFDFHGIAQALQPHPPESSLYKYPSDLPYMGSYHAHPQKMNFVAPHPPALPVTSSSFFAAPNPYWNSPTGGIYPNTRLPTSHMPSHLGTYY
# In short: as §1
# [5] = molecular target: ELF1 (Homo sapiens, UniProt P32519 1-619); settings: protein: recombinant; tags: N-terminal GST; dsDNA, one strand shown
# Chain of ELF1 (P32519 whole entry): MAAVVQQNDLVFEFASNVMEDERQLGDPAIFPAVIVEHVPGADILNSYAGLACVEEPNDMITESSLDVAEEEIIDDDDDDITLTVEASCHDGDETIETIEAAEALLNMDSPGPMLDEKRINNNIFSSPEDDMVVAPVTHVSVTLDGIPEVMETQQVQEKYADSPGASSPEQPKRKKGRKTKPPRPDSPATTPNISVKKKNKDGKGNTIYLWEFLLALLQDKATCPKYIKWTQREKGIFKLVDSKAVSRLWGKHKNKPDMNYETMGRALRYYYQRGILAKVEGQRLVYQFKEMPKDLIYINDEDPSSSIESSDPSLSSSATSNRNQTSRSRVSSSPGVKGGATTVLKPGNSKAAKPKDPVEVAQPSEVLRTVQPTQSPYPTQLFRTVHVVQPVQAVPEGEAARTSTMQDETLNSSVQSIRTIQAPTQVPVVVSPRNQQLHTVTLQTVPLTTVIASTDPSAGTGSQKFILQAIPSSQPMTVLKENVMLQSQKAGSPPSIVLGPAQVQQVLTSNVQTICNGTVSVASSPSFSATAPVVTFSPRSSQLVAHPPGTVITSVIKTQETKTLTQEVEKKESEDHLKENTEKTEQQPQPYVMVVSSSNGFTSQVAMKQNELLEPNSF
# In short: as §1
# [6] = molecular target: T5, EHF (Homo sapiens, UniProt Q9NZC4 1-300); settings: protein: recombinant; tags: N-terminal GST; dsDNA, one strand shown
# T5 sequence: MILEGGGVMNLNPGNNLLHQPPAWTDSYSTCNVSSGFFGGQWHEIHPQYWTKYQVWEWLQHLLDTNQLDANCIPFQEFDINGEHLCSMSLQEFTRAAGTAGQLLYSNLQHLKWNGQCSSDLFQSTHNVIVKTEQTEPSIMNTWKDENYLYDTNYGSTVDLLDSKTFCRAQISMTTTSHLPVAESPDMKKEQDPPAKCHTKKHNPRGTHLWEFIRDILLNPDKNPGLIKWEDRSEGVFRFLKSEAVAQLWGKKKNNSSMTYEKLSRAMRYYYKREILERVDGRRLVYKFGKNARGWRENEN
# In short: as §1
# [7] = molecular target: SPI1 (Homo sapiens, UniProt P17947 1-270); settings: protein: recombinant; tags: N-terminal GST; dsDNA, one strand shown
# In short: as §1
# [8] = molecular target: SPIB (Homo sapiens, UniProt Q01892 1-262); settings: protein: recombinant; tags: N-terminal GST; dsDNA, one strand shown
# Chain of SPIB (Q01892 whole entry): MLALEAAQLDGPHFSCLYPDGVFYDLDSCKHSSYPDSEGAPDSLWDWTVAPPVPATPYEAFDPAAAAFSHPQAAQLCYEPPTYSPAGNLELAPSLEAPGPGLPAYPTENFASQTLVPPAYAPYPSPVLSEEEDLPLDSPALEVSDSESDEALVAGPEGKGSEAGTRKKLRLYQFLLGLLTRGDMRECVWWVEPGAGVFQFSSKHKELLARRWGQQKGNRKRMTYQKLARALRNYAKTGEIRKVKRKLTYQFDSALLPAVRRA
# In short: as §1
# [9] = molecular target: T6, ELK3 (Homo sapiens, UniProt P41970 1-407); settings: protein: recombinant; tags: N-terminal GST; dsDNA, one strand shown
# T6 sequence: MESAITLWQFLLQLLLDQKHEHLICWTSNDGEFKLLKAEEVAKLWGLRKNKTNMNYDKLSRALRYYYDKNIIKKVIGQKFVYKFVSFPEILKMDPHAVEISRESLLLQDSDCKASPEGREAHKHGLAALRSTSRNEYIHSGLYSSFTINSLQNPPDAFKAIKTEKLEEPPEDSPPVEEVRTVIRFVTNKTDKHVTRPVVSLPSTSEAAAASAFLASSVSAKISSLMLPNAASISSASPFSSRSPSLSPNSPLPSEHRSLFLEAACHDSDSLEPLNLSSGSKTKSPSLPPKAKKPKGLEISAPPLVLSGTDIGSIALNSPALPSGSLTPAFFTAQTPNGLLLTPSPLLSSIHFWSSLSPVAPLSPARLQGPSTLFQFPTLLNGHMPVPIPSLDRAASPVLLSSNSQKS
# In short: as §1
# [10] = molecular target: T7, FEV (Homo sapiens, UniProt Q99581 1-238); settings: protein: recombinant; tags: N-terminal GST; dsDNA, one strand shown
# T7 sequence: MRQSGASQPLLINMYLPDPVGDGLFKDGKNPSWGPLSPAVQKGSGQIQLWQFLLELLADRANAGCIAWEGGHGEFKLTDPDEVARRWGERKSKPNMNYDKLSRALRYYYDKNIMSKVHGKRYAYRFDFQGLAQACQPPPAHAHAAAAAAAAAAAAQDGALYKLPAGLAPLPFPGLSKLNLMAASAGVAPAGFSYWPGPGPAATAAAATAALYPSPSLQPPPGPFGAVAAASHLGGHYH
# In short: as §1
# [11] = molecular target: ETV5 (Homo sapiens, UniProt P41161 1-510); settings: protein: recombinant; tags: N-terminal GST; dsDNA, one strand shown
# Chain of ETV5 (P41161 whole entry): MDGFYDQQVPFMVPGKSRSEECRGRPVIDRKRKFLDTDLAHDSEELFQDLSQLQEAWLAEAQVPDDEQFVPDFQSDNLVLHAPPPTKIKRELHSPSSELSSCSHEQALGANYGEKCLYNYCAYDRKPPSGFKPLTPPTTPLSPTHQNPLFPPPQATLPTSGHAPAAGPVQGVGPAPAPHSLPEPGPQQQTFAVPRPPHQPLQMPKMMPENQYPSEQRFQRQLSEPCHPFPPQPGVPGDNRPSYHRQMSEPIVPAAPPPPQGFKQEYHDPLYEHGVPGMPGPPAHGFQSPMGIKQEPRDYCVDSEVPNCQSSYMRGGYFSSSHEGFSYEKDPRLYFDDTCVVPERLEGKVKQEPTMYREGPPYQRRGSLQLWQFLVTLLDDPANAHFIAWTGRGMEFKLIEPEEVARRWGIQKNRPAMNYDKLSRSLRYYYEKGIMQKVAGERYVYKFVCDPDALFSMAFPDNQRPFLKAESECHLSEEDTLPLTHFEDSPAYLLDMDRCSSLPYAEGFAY
# In short: as §1
# [12] = molecular target: HSF1 (Homo sapiens, UniProt Q00613 1-529); settings: protein: recombinant; tags: N-terminal GST; chain copies: 3; dsDNA, one strand shown
# Chain of HSF1 (Q00613 whole entry): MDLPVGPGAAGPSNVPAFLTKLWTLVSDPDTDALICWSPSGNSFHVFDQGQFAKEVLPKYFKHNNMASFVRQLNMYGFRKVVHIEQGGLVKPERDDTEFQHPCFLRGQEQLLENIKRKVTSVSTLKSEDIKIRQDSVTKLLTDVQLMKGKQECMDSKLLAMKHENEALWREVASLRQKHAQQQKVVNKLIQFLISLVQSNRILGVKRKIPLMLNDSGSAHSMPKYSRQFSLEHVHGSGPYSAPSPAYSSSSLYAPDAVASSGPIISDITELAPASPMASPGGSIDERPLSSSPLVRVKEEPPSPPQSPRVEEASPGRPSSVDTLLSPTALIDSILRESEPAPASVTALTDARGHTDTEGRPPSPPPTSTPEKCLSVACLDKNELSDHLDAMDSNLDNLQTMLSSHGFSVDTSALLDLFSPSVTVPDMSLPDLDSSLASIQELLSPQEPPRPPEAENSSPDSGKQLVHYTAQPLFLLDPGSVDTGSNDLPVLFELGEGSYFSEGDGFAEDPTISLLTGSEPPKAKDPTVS
# In short: as §1
# [13] = molecular target: T8, SPIC (Homo sapiens, UniProt Q8N5J4 1-248); settings: protein: recombinant; tags: N-terminal GST; dsDNA, one strand shown
# T8 sequence: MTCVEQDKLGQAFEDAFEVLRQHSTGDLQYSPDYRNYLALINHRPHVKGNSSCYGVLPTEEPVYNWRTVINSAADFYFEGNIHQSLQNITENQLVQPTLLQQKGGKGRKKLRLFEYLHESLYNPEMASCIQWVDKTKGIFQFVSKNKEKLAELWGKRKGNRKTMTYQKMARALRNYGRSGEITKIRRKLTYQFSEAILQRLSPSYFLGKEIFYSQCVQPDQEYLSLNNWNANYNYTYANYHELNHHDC
# In short: as §1
# [14] = molecular target: ELF4 (Homo sapiens, UniProt Q99607 1-663); settings: protein: recombinant; tags: N-terminal GST; dsDNA, one strand shown
# Chain of ELF4 (Q99607 whole entry): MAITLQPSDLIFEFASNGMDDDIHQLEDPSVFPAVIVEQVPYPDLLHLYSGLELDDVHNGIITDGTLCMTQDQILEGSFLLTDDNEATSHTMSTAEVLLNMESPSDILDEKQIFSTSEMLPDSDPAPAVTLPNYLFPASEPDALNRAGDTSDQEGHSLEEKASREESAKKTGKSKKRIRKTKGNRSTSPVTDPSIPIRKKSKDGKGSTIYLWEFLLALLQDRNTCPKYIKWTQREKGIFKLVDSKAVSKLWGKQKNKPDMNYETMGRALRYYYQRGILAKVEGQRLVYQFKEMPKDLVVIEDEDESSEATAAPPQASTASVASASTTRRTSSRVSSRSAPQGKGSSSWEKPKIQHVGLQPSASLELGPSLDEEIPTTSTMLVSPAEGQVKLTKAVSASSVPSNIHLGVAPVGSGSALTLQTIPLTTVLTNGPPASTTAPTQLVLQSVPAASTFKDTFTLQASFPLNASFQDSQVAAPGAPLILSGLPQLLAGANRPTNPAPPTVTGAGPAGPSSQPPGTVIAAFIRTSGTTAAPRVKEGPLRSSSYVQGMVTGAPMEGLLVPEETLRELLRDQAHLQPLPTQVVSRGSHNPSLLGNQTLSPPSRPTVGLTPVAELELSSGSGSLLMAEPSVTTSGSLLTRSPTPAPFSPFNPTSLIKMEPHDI
# In short: as §1
# [15] = molecular target: T9, ELK4 (Homo sapiens, UniProt P28324-2 1-405); settings: protein: recombinant; tags: N-terminal GST; dsDNA, one strand shown
# T9 sequence: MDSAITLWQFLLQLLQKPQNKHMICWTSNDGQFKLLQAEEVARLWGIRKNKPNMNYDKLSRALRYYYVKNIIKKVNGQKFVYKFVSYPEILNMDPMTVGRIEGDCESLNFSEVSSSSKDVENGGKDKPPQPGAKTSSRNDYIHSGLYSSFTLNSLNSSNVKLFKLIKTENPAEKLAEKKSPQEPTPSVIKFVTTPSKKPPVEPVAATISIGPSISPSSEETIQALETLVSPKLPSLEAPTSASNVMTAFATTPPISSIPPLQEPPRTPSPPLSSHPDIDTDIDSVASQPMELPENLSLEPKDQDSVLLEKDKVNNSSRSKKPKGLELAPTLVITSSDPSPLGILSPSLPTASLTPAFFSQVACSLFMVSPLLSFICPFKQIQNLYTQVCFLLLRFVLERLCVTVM
# In short: as §1
# [16] = molecular target: T10, ETV2 (Homo sapiens, UniProt O00321 1-342); settings: protein: recombinant; tags: N-terminal GST; dsDNA, one strand shown
# T10 sequence: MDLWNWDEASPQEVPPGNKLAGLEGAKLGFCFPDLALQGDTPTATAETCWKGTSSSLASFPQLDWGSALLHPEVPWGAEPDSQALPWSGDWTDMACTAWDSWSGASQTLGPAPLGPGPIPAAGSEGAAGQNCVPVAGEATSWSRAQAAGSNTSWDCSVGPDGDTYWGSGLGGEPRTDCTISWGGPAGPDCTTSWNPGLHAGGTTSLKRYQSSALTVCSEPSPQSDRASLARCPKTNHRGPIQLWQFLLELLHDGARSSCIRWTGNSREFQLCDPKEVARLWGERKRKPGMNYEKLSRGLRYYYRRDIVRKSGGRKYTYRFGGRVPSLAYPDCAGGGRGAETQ
# In short: as §1
# [17] = molecular target: T11, ELF3 (Homo sapiens, UniProt P78545 1-371); settings: protein: recombinant; tags: N-terminal GST; dsDNA, one strand shown
# T11 sequence: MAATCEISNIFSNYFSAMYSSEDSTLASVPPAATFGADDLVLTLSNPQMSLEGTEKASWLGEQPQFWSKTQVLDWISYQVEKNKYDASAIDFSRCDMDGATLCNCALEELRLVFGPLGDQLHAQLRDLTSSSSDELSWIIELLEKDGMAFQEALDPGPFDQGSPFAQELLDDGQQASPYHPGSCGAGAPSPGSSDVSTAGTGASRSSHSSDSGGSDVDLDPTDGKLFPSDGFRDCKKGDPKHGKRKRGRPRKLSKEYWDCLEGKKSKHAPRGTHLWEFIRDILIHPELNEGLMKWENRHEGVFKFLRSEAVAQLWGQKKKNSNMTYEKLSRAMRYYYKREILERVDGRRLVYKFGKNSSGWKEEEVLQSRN
# In short: as §1
# [18] = molecular target: CRX (Homo sapiens, UniProt O43186 1-299); settings: protein: recombinant; tags: N-terminal GST; dsDNA, one strand shown
# Chain of CRX (O43186 whole entry): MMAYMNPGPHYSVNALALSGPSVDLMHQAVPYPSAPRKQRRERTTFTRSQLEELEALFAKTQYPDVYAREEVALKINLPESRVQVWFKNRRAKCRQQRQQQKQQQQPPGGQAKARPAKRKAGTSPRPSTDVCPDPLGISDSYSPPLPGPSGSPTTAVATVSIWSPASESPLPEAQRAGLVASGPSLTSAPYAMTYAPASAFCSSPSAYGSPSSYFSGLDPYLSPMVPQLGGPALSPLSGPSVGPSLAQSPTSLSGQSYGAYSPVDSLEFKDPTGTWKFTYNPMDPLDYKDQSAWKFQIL
# In short: as §1
# [19] = molecular target: ETV1 (Homo sapiens, UniProt P50549 1-477); settings: protein: recombinant; tags: N-terminal GST; dsDNA, one strand shown
# Chain of ETV1 (P50549 whole entry): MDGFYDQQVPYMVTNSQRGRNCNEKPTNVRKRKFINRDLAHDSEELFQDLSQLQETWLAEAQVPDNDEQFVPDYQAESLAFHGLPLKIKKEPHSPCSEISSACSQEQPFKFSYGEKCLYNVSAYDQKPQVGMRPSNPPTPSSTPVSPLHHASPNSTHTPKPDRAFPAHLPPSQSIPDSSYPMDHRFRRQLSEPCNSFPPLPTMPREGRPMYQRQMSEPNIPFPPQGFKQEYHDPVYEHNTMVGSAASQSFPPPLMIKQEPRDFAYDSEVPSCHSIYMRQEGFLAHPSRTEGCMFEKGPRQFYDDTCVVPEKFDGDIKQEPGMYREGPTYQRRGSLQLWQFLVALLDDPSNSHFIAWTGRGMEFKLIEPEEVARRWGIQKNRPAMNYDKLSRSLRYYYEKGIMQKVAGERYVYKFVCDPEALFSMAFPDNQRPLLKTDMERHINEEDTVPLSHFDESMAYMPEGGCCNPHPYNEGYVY
# In short: as §1
sequence,measurement,setting,value
ATGGCT,binding signal,[1],"1.17 fold enrichment (6-mer frequency, TF over GST control)"
same,binding signal,[2],"1.34 fold enrichment (6-mer frequency, TF over GST control)"
same,binding signal,[3],"1.29 fold enrichment (6-mer frequency, TF over GST control)"
same,binding signal,[4],"1.37 fold enrichment (6-mer frequency, TF over GST control)"
same,binding signal,[5],"1.37 fold enrichment (6-mer frequency, TF over GST control)"
same,binding signal,[6],"1.4 fold enrichment (6-mer frequency, TF over GST control)"
same,binding signal,[7],"1.28 fold enrichment (6-mer frequency, TF over GST control)"
same,binding signal,[8],"1.37 fold enrichment (6-mer frequency, TF over GST control)"
same,binding signal,[9],"1.28 fold enrichment (6-mer frequency, TF over GST control)"
same,binding signal,[10],"1.33 fold enrichment (6-mer frequency, TF over GST control)"
same,binding signal,[11],"1.29 fold enrichment (6-mer frequency, TF over GST control)"
same,binding signal,[12],"1.32 fold enrichment (6-mer frequency, TF over GST control)"
same,binding signal,[13],"1.42 fold enrichment (6-mer frequency, TF over GST control)"
same,binding signal,[14],"1.32 fold enrichment (6-mer frequency, TF over GST control)"
same,binding signal,[15],"1.34 fold enrichment (6-mer frequency, TF over GST control)"
same,binding signal,[16],"1.41 fold enrichment (6-mer frequency, TF over GST control)"
same,binding signal,[17],"1.33 fold enrichment (6-mer frequency, TF over GST control)"
same,binding signal,[18],"1.48 fold enrichment (6-mer frequency, TF over GST control)"
same,binding signal,[19],"1.29 fold enrichment (6-mer frequency, TF over GST control)"

# Source: article PMC7862700, “An all-to-all approach to the identification of sequence-specific readers for epigenetic DNA modifications on cytosine”
